Pol iota inh – DNA polymerase iota (human) inhibition; Q9UNA4; Pol iota fluorescent replication assay, 10 min; Potency, µM (highest dose often 115 µM), for the others: at the highest dose activity, negative = inhibition, usual class: inhibitors; actives 1% (n = 390,000); AID 588590
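Fluorescent replication assay read twice, at 0 min and 10 min after adding 50 nM (final) substrate. Enzyme (10 nM) and compounds were first incubated 15 min at room temperature; enzyme-free buffer wells were negative controls.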
POLB inh – DNA polymerase beta (human) inhibition | Pol beta primer extension/strand displacement, fluorescence kinetic | Potency, µM (highest dose often 114 µM), inactives show top-dose activity change, negative = inhibition, hits mostly inhibitors | actives 1.3% (n = 340,000) | AID 485314; note: % is set by controls: 0 for no effect and ±100 for the full control effect
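Pol beta (10 nM) and compounds were preincubated 15 min at room temperature, then 50 nM substrate (final) started primer extension/strand displacement. Reads were taken at 0 and 10 min; concentration-response data were fitted to a four-parameter Hill equation.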
Tb PGK inh – inhibitors of T. brucei phosphoglycerate kinase | PGK/GAPDH coupled, Kinase-Glo luminescence, 60 min | Potency, µM (highest dose often 57.5 µM), for the others: at the highest dose activity change, negative = inhibition, most hits filed as inhibitors | actives 0.043% (n = 380,000); note: % is set by controls: 0 for no effect and ±100 for the full control effect; nearly all actives have a fitted effect of over 60% in size
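Recombinant glycosomal PGK reaction used 1,3-bisphosphoglycerate generated in-well by GAPDH (100nM final) in 100mM TEA pH 7.6, 5mM MgCl2, 0.01% Tween-20. After 60 minutes at room temperature, ATP was read by Kinase-Glo Plus luminescence end-point.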
POLK inh – blocks human DNA polymerase kappa activity; actives 0.53% (n = 400,000); Potency, µM (titrated, usually from 107 µM), for inactives: top-dose activity, negative = inhibition, most hits filed as inhibitors; purified Pol kappa, fluorescent DNA synthesis assay, 10 min; note: % is set by controls: 0 for no effect and ±100 for the full control effect
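Fluorescent qHTS in 1536-well format: enzyme (10 nM) and compound sat 15 min at room temperature before 50 nM substrate (final) was added. Signal taken at 0 and 10 min; no-enzyme buffer wells were negative controls.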
FEN1 inh – inhibitors of human flap endonuclease 1. P39748. Recombinant FEN1 flap cleavage, fluorescence, 15 min. Potency, µM (highest dose often 114 µM), without a hit: top-dose activity change, negative = inhibition, actives largely listed as inhibitors. actives 0.35% (n = 390,000). AID 588795; note: % is set by controls: 0 for no effect and ±100 for the full control effect; nearly all actives have a fitted effect of over 65% in size
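Read-out was taken twice, immediately and after 15 min, following addition of 50 nM substrate to 10 nM FEN1 that had sat with test compound for 15 min at room temperature. Curves came from a four-parameter Hill model.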
POLH inh – blocks human DNA polymerase eta activity; Q9Y253; recombinant Pol eta, fluorescent DNA replication assay; Potency, µM (series often up to 114 µM), for inactives: top-dose activity change, negative = inhibition, actives largely listed as inhibitors; actives 1.2% (n = 390,000); note: % is set by controls: 0 for no effect and ±100 for the full control effect
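Fluorescent replication assay: 50 nM final substrate added after a 15 min room-temperature compound preincubation with 10 nM enzyme. Signal taken at 0 min and again at 10 min.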
Numbers without * were called inactive; i = inactive; ? = inconclusive; · = no result shown; ! = not active in a repeat; [ ] = another dose, or the depositor's remark. A selection: hits, their analogues and other compounds. The true share with any hit is near 2.4%. Calls come from the whole dose curve; as a rule, active = well fitted curve in the direction sought with a large enough effect; inconclusive = small, poorly fitted or top-dose-only effect, or another doubt; inactive = no such curve, though single readings can be large; an effect the other way counts as inactive or inconclusive. Potency is the fitted concentration of half-maximal effect.

SMILES | Pol iota inh | POLB inh | Tb PGK inh | POLK inh | FEN1 inh | POLH inh
CCc1cc2c(=O)c(-c3nc4ccccc4n3C)coc2c(CN2CCCCC2C)c1O (stereo unspecified) | 32µM* | 28µM* | -22% | -97% | ? | ?
CN(Cc1ccc(F)cc1)S(=O)(=O)c1nnc(NC(=O)c2ccc(F)cc2)s1 | 25% | 1% | -11% | 3% | -1% | -11%
CCOC(=O)c1sc(N/N=C/c2cc(Br)c(O)c(OC)c2)nc1C | ? | 32µM* | -6% | ? | -21% | 35µM*
Cc1cc(C(F)(F)F)c2c(n1)sc1c(O)cc(=O)[nH]c12 | 3.2µM* | -10% | · | 71µM* | -27% | -14%
COc1ccc(CN2CCC(Oc3cc(C(=O)NC4CC4)ccc3OC)CC2)c(O)c1 | 79µM* | 3% | 10% | ? | -12% | -5%
COc1ccc(CC(=O)Nc2sc3c(c2C(=O)Nc2c(C)cccc2C)CCCCC3)cc1 | 0% | 19% | 1% | -2% | -15% | -1%
CCc1nnc(NC(=O)c2sc3nc4c(cc3c2N)CCCCCC4)s1 | 25µM* | 40µM* | 0% | -43% | -1% | 40µM*
CCOc1cc(C2CC(=O)N3CN(C4CCCCC4)CSC3=C2C#N)ccc1O (stereo unspecified) | 35µM* | -17% | 1% | -29% | ? | -13%
COc1ccc(C(=O)NCc2ccc3c(c2)CCN3C(=O)c2ccc(C)cc2)cc1 | 5% | 6% | -1% | 1%[60.1 µM] | 2% | -19%
Cc1ccc(NC(=O)c2c(C)oc3ccc(O)c(CN4CCCCCC4)c23)cc1 | 11% | -19% | i | -5% | 2% | 9%
CC(C)Cc1oc(C(=O)O)cc1CN1CCOCC1 | 20% | 89µM* | 0% | -3% | -10% | -2%
O=C(C[n+]1cccc(Br)c1)c1cccc([N+](=O)[O-])c1 | 21% | · | · | -5% | -14% | ·
CC(=O)Nc1ccc2c(c1)Cc1ccc(Cl)cc1-2 | 79µM* | · | -2% | -11% | ? | -21%
CC(=O)C1=C(O)C(=O)N(Cc2ccccc2)C1c1ccc(N(C)C)cc1 (stereo unspecified) | -13% | 18% | -2% | -18% | 18µM* | 0%
CNS(=O)(=O)c1ccc2c3c(cccc13)C(=O)N2 | -3% | 68% | -14% | -11% | 1% | 4%
Cc1cc2cc(CCNS(=O)(=O)c3ccc(Br)cc3)c(=O)[nH]c2cc1C | -2% | -1% | -10% | -12% | -24% | -12%
Oc1ccc(N=Cc2ccc(OCc3ccccc3)cc2)cc1 | ? | 2% | ? | -22% | ? | 22µM*
CCOc1ccccc1NC(=O)NCCn1c(=O)oc2ccc(C)cc21 | -19% | -2% | -9% | -4% | 8% | -4%
O=C(CSc1nc2ccc(Cl)cc2[nH]1)NCc1ccco1 | 9% | -12% | -11% | -16% | -3% | 5%
Cc1ccccc1Cc1c(C)nc2nc(SCC(=O)NCc3ccco3)nn2c1C | -1% | 5% | i | 0% | -11% | 5%
O=C(O)CSC1=NS(=O)(=O)c2ccccc21 | 89µM* | · | · | ? | ? | ·
